From the supplement of paper PMC10338343
± gives the standard deviation. In all, about 8,200 sequences were measured (“pre-steady-state target cleavage rate”: median about 0.024, highest 2% from about 1.3 on). This excerpt belongs to a sample that is enriched for the highest values.

Tested on: MIWI (PIWIL1) piRISC loaded with L1MC piRNA (30 nt)
Experiment: pre-steady-state target cleavage rate (min^-1); MIWI and MILI are mouse PIWI proteins and EfPiwi is from a freshwater sponge; tags in brackets are library labels; higher = faster piRNA-guided slicing of the target
Conditions: guide: L1MC piRNA 5'p-UAACUAAAUACUAUGCAAGCUGUAGGUCCU
Summary of the method: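 The method was Cleave-'n-Seq, in which uncleaved targets from a transcribed, DNA-blocked target RNA library were sequenced after exposure to active affinity-purified piRISC carrying one synthetic guide, with or without GTSF1 partner protein. Reactions contained 0.1 nM library, 1 nM piRISC and, where present, 500 nM GTSF1 in HEPES–potassium acetate buffer at 33 °C for 0–8 or 0–960 min. Reads were normalised to depth and to weakly complementary targets, three trials were pooled, and k3 was capped at 0.0001 min^-1. The pre-steady-state cleavage rate came from a burst-and-steady-state fit.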

[1] = auxiliary factor: 500 nM mouse GTSF1
[2] = auxiliary factor: none (no GTSF1)

Sequence	pre-steady-state target cleavage rate [1]	pre-steady-state target cleavage rate [2]
UCCUCCUACAGCUUGCAUAGUAUUUAGUUA [g2:g26:cont:t1A]	1.32 ± 0.052	0.0816 ± 0.015
UGAACCUACAGCUUGCAUAGUAUUUAGUUA	1.63 ± 0.068	0.0751 ± 0.015
AGGACCUACAGCUUGCAUGGUAUUUAGUUA	1.35 ± 0.073	0.0615 ± 0.012
AGGACCUACAGCUUGCAUGUAUUUAGUUA	0.485 ± 0.048	0.00718 ± 0.0034
UCCUGGAUCAGCUUGCAUAGUAAUUAGAUA	0.216 ± 0.036	0.0126 ± 0.0029
UCGACCUACAGCAAGCAUAGUAUUUAGUAA	0.818 ± 0.066	0.00275 ± 0.0026
UCGACCAACAGCUUGCAUAGUAUUUAGUUA	1.62 ± 0.054	0.0825 ± 0.014
AGCACCUACAGCAUGCAUAGUAUUUAGUUA	1.02 ± 0.13	0.0663 ± 0.022
UCGACCUACAGCUUGCAUAGAAUUUUCAAA	0.369 ± 0.059	–
UCCUGGAUGUGCUUGCAUAGUAUUUAGGUA	0.0938 ± 0.016	0.0113 ± 0.0031
UCCUCGCUACAGCUUGCAUAGUAUUUAGUUA	0.831 ± 0.05	0.0517 ± 0.0088
AGGACCUACAGCUUGCGAUAGUAUUUAGUUA	0.108 ± 0.026	–
UCCUGGUACAGCUAGCAUAGUAAUUAGUUA	0.379 ± 0.053	0.00998 ± 0.0037
UGGACCUACAGCUCGCAUAGUAUUUAGUUA	1.54 ± 0.096	0.0604 ± 0.0083
UGGACCUACACGUUGCAUAGUAUUUACAAA	0.103 ± 0.013	–
UCGACGUACAGCUUGCAUAGUAUUUAGAAA	0.288 ± 0.026	0.0106 ± 0.0026
AGGACUACAGCUUGCAUAGUAUUUAGUUA	1.24 ± 0.066	0.0945 ± 0.016
AUGACCUACAGCUUGCAUAGUAUUUAGUUA	1.06 ± 0.03	0.0859 ± 0.013
UGGACCUACAGCUUGCAUGUAUUUAGUUA	0.353 ± 0.055	0.00423 ± 0.0025
UGGACCUACUGCUUGCUUAGUAUUUAGUUA	1.4 ± 0.081	0.0402 ± 0.0083
UCGACCUAGAGCUUGGAUAGUAUUUAGUUA	1.25 ± 0.042	0.0475 ± 0.0077
UCCUCCUACACCUAGCAUAGUAUUUAGUUA	0.657 ± 0.057	0.0111 ± 0.0022

Sequence	pre-steady-state target cleavage rate [1]	pre-steady-state target cleavage rate [2]
AGGACCUACAGCUUUGCAUAGUAUUUAGUUA	1.2 ± 0.066	0.0552 ± 0.012
UCCUGGAACAGCUUGCAUACAAUUUAGUAA	0.0102 ± 0.0056	–
UCCUGGAUGAGCUUGCAUAGUGUUUAGUUA	0.708 ± 0.06	0.0494 ± 0.01
UCCUCCUACAGCUUGCAUAGUAUAAUGUUA	0.346 ± 0.027	0.0146 ± 0.0024
UCGACCUACUGCUUGCAUAGUAUUUAGAUA	0.273 ± 0.023	0.0197 ± 0.0035
UGGACCUACACCUUGGAUAGUAUUUAGUUA	0.815 ± 0.069	0.0418 ± 0.0063
UCGACCUACAGCUAGCAUAGUAUUUAGUUA	1.28 ± 0.053	0.0292 ± 0.0072
UCCUCCUACAGGUUGCAAAGUAUUUAGUUA	1.29 ± 0.06	0.0159 ± 0.0033
UGGACCUACAGCAUCCAUAGUAUUUAGUUA	0.102 ± 0.017	0.00273 ± 0.002
UGCACCUACAGCUUGGAUAGUAUUUAGUUA	1.18 ± 0.065	0.05 ± 0.008
AGGACCAUCAGCUUGCAUAGUAUUUAGUUA	1.3 ± 0.048	0.0926 ± 0.017
UCCACCUACACCUUGCAUAGAAUUUAGUUA	0.337 ± 0.066	0.0107 ± 0.003
UCCUGCUUCAGCUAGCAUAGUAUUUAGUUA	1.32 ± 0.056	0.0109 ± 0.0042
UCCUGGAACUCGUUGCAUAGUAUUUAGUAA	0.071 ± 0.011	0.00318 ± 0.0021
AGGACCUACAGGAAGCAUAGUAUUUUCAAA	0.132 ± 0.024	–
AGGACCUACAGCUUCGCAUAGUAUUUAGUUA	1.27 ± 0.071	0.0296 ± 0.0087
AGGAGCUACAGCUUGCAUAGUAUUUAGUAA	1.02 ± 0.092	0.0616 ± 0.012
UCCUGGAUGUCCUUGCAUAGUAUAAUGUUA	0.0139 ± 0.0063	–
AGGACGUUCAGCUUGCAUAGUAUUUAGUUA	1.35 ± 0.063	0.0669 ± 0.01
UCCUGCAACAGCUUGCAUAGUAUAUAGUUA	0.844 ± 0.063	0.0237 ± 0.0057
UCCUGGAUGUCGAUGCAUAGUAUUUUGUUA	0.00674 ± 0.0031	–
UGGACCUACAGGUUGGAUAGUAUUUAGUUA	1.33 ± 0.091	0.0484 ± 0.0079

Sequence	pre-steady-state target cleavage rate [1]	pre-steady-state target cleavage rate [2]
UCCUGGAUGUGCUUGCAUUGUAUUUAGAUA	0.0181 ± 0.0038	0.0063 ± 0.0025
UCCACCUACAGCUUGGAAAGUAUUUAGUUA	1.01 ± 0.03	0.00576 ± 0.0018
UCCUGGAUGAGCUUGCAUACUAUUUAGAUA	0.0538 ± 0.017	0.00863 ± 0.0041
UCCUGCUCACAGCUUGCAUAGUAUUUAGUUA	1.37 ± 0.076	0.0748 ± 0.014
UGCACCUACUGCUUGCAUAGUAUUUAGUUA	1.16 ± 0.097	0.0725 ± 0.014
UCGUGCUACAGCUUGCAUAGUAUUUAGUAA	0.926 ± 0.053	0.0286 ± 0.0054
UCCUGGAUCAGCUAGCAUAGUAUUUAGAUA	0.226 ± 0.026	0.00546 ± 0.0022
UCCACCUACAGCUUGCGAUAGUAUUUAGUUA	0.0565 ± 0.018	–
UGGUCCUACAGCUUGCAUAGUAUUUUGUUA	0.679 ± 0.03	0.0592 ± 0.011
UGGACCUACAGCGUUGCAUAGUAUUUAGUUA	1.33 ± 0.11	0.0647 ± 0.013
UCGACCAACAGCUUGCAUAGUAUUUAGAUA	0.54 ± 0.029	0.0297 ± 0.0066
AGGACCUACAGCUUGCAUAUUAUUUAGUUA	1.23 ± 0.074	0.0773 ± 0.017
UGGACUACAGCUUGCAUAGUAUUUAGUUA	1.34 ± 0.053	0.0823 ± 0.013
UCCUGGAACAGCUUGCAAUGUAUUUAGUUA	0.265 ± 0.02	0.00723 ± 0.0039
UCCUGGUACAGCUUGGAUAGUAUUUAGUAA	0.421 ± 0.095	0.0149 ± 0.0041
UCGAGCUACAGCUUGCUUAGUAUUUAGUUA	1.19 ± 0.053	0.0376 ± 0.0079
UCGACCUACUGCUUGCAUACUAUUUAGUUA	0.345 ± 0.014	0.0294 ± 0.0065
UCCUCCAACAGCUUGCUUAGUAUUUAGUUA	1.28 ± 0.054	0.0363 ± 0.0081
UGGACCUAGUGCUUGCAUAGUAUUUAGUUA	0.979 ± 0.061	0.0419 ± 0.0095
UCGACCUACAGCUUGCAUAGUAGUUUAGUUA	0.574 ± 0.031	0.0134 ± 0.0039
